Data on 65 molecules can be found in PubChem BioAssay AID652115 (Broad Institute, 2013).

Several values for one entry are separate records, joined by “and”; a condition that tells them apart may be missing. Equal values may be shown once. About 3,800 (1.2%) of roughly 330,000 compounds were called active. Cut-off read from the data, not from the text of the source: active = inhibition above about 15%; inconclusive = no clear call, values can overlap the other calls; inactive = below that. The entries come from a sample that favours actives as a whole. More than one record can exist for a structure, and the calls need not agree.

For the assay, the target named is NAD-dependent protein deacylase sirtuin-5, mitochondrial (Homo sapiens) (UniProt Q9NXA8). The experiment in a line: SIRT5 desuccinylase inhibitors, primary screen, biochemical, fluorescence imaging, single point, set 5 (AID 652115). The note with it: Purified SirT5, succinyl-peptide AMC, trypsin-coupled fluorescence; at 15 µM; stronger effect = higher value.
Sequence of NAD-dependent protein deacylase sirtuin-5, mitochondrial (Homo sapiens) (Q9NXA8 whole entry, looked up): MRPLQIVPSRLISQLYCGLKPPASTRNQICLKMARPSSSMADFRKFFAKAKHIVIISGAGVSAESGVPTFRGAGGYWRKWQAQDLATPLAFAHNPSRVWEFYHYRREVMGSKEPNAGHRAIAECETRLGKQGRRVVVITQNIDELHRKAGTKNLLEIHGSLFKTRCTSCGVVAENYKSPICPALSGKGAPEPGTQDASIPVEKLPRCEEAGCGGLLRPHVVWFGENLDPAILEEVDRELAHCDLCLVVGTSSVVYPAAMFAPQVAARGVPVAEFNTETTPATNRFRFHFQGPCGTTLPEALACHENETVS
As usually defined, the inhibition is the drop in the measured response relative to a control, in per cent. For `COc1ccc2c3c(n(C)c2c1)[C@@H](CO)N(C(=O)CN1CCOCC1)CC31CCN(C(=O)C2CC2)CC1`, the inhibition is -4.96% (inactive). The result for `C[C@@H]1CN([C@H](C)CO)S(=O)(=O)c2ccc(C#CC3CCCC3)cc2O[C@@H]1CN(C)C(=O)Cc1ccncc1` reads 6.26% (inactive); that for `CCCNC(=O)Nc1ccc2c(c1)C(=O)N(C)[C@H]1CC[C@H](CC(=O)NCC3CCCCC3)O[C@@H]1CO2`, 31.7% (active). The value for `O=S(=O)(NC1CC1)c1ccc2c3c(cccc13)CC2` was -2.65% (inactive); that for `Nc1nc2c(ncn2[C@@H]2O[C@H](CNS(=O)(=O)N3CCc4ccccc4C3)[C@@H](O)[C@H]2O)c(=O)[nH]1` was 2.78% (inactive). The value for `COCC#Cc1ccc2c(c1)O[C@@H](CN(C)S(C)(=O)=O)[C@H](C)CN([C@H](C)CO)S2(=O)=O` was -0.381% (inactive); that for `C[C@H](CO)N1C[C@H](C)[C@H](CN(C)CC2CCCCC2)OCCCC[C@H](C)Oc2ccc(NC(=O)c3ccncc3)cc2C1=O` was 2.1% (inactive). Take `CCc1nnc(NC(=O)CCC(=O)N2CCN(c3cc(C)ccc3C)CC2)s1`: the inhibition was 18.5% (active).

As to `COc1ccccc1S(=O)(=O)N(C)C[C@H]1Oc2cc(C#CCC3CCCC3)ccc2S(=O)(=O)N([C@@H](C)CO)C[C@H]1C`, the inhibition is 16.1% (active). The value for `COc1ccc(S(=O)(=O)Nc2ccc3c(c2)C(=O)N([C@@H](C)CO)C[C@H](C)[C@H](CN(C)S(=O)(=O)c2ccc(F)cc2)OCCCC[C@@H](C)O3)cc1` was 11.3% (inactive); that for `C=CCN1C(=O)C2(OCCCO2)c2cccc(Cl)c21` was -2.09% (inactive); that for `CCS(=O)(=O)N1CC(=O)N2[C@H](CO)[C@@H](c3ccc(C#CC4CCCC4)cc3)[C@@H]2C1` was -0.752% (inactive). The result for `CC(=O)c1nc2ccccc2n1Cc1ccccc1` reads -2.51% (inactive). The value for `CC=Cc1ccc2n(c1=O)C[C@@H]1[C@@H](CO)[C@H](C(=O)N3CCCCC3)[C@H]2N1C(=O)C1CCC1` (mixture of isomers) was -13.5% (inactive); that for `CN(C)C(=O)c1ccc(-c2ccc(C3[C@@H]4CN(C(=O)Nc5ccccc5)C[C@H]3N4)cc2)cc1` (stereo not given in full) was -1.69% (inactive). Turning to `COc1ccc2c3c([nH]c2c1)[C@@H](CO)N(Cc1cccc(F)c1)CC31CN(CC2CC2)C1`, the inhibition is 3.68% (inactive). The value for `CN(C)CC(=O)Nc1ccc2c(c1)[C@H]1C[C@H](CC(=O)NCc3ccccn3)O[C@@H](CO)[C@H]1O2` was -6.14% (inactive); that for `CS(=O)(=O)Nc1ccc2c(c1)[C@H]1C[C@@H](CC(=O)NCCc3ccccc3)O[C@@H](CO)[C@H]1O2` was 21.9% (active). The value for `CCNC(=O)C[C@H]1CC[C@@H]2[C@H](COC[C@H](O)CN2S(=O)(=O)c2ccc(Oc3ccccc3)cc2)O1` was -0.497% (inactive); that for `Cc1ccccc1NC(=O)Cn1c(=O)n(CC2CCCO2)c(=O)c2ccccc21` (stereo not given) was -0.914% (inactive). The value for `C[C@H](CO)N1C[C@H](C)[C@H](CN(C)Cc2ccc(C(F)(F)F)cc2)Oc2ccc(NS(C)(=O)=O)cc2C1=O` was 21.5% (active); that for `O=C(C[C@H]1CC[C@H](NS(=O)(=O)c2ccccc2)[C@H](CO)O1)NCc1ccncn1` was 6.51% (inactive); that for `COc1ccc(Cn2c(=S)[nH]c3cc(C(=O)N4CCCCC4)ccc3c2=O)cc1` was 16.6% (active). In the case of `C[C@H](CO)N1C[C@H](C)[C@@H](CN(C)S(=O)(=O)c2cccc(F)c2)Oc2cc(C#CCN(C)C)ccc2S1(=O)=O`, the inhibition is 0.005% (inactive).

As for `CO[C@H]1CN(C)C(=O)c2ccc(NC(=O)c3cnccn3)cc2OC[C@H](C)N(C)C[C@@H]1C`, the inhibition was 0.983% (inactive). The value for `C[C@H](CO)N1C[C@H](C)[C@@H](CN(C)S(=O)(=O)c2ccccc2F)Oc2ncc(C#Cc3ccccc3F)cc2C1=O` was 2.94% (inactive). Regarding `C=C(C)COc1ccc(-c2ncncc2-c2ccc(OC)cc2)c(O)c1`, the inhibition is 24.8% (active). In the case of `Cc1ccc(S(=O)(=O)Nc2ccc3c(c2)C(=O)N([C@@H](C)CO)C[C@@H](C)[C@H](CN(C)Cc2ccc4c(c2)OCO4)OCCCC[C@@H](C)O3)cc1`, the inhibition was 4.41% (inactive). The value for `CO[C@H]1CN(C)C(=O)c2ccc(NS(=O)(=O)c3cn(C)cn3)cc2OC[C@@H](C)N(CC2CC2)C[C@H]1C` was 10.4% (inactive); that for `COc1cc(C2C3=C(CCCC3=O)OC3=C2C(=O)CCC3)ccc1OCC(=O)Nc1ccccc1` was 1.24% (inactive). With `Cc1nn(CC(=O)Nc2ccc(F)cc2)c(=O)c2ccccc12`, the inhibition is -1.48% (inactive). The result for `C=CCC[C@H](Cc1ccc(F)cc1)C(=O)OC[C@H](C)NC(=O)[C@H](CC=C)CC(=O)N(CCO)Cc1ccccc1` reads 16.9% (active). The value for `CCN(CC(=O)Nc1ccc2c(c1)OCO2)S(=O)(=O)c1ccccc1` was -11.2% (inactive); that for `O=C(NCC1CC1)[C@@H]1[C@@H](CO)[C@@H]2Cn3c(ccc(-c4ccccc4)c3=O)[C@H]1N2C(=O)C1CC1` was -28% (inactive); that for `COc1cc(/C=C2/C(=O)NN(c3cccc(Cl)c3)C2=O)cc(Br)c1O` was 9.45% (inactive).

On to `COc1cc(C2C(C(=O)c3ccco3)=C(O)C(=O)N2c2cc(C)on2)ccc1OCc1ccccc1` (stereo not given), for which the inhibition is -4.04% (inactive). The value for `COc1ccc(NC(=O)N2C[C@H](O)COC[C@H]3O[C@@H](CC(=O)NC4Cc5ccccc5C4)CC[C@@H]32)cc1` was -1.07% (inactive); that for `O=C(Nc1ccncc1)c1ccc([N+](=O)[O-])cc1Cl` was -1.67% (inactive). The value for `C[C@@H]1CN([C@@H](C)CO)S(=O)(=O)c2ccc(-c3cccnc3)cc2O[C@H]1CN(C)CC1CCOCC1` was 1.51% (inactive). The value for `CC1COc2ccccc2N1C(=O)c1ccc(F)cc1` (stereo not given) was 22.7% (active); that for `O=C(CN1CCOCC1)N1CCCCN2[C@@H](CO)[C@H](c3ccc(-c4ccccc4)cc3)[C@@H]2C1` was -2% (inactive).

For `C[C@@H]1CN([C@H](C)CO)S(=O)(=O)c2ccc(C#CC3CCCCC3)cc2O[C@H]1CN(C)C(=O)Cc1ccncc1`, the inhibition was 0.678% (inactive) and -0.925% (inactive) and 15.2% (active).

For the molecule `COc1cc(OC)c(OC)cc1CN1CCN(C(=O)c2cccc3ccccc23)CC1`, the inhibition is -1.16% (inactive). The result for `O=C(O)c1ccccc1/C=N/Nc1ccc(S(=O)(=O)Nc2ccc(Cl)cc2)cc1[N+](=O)[O-]` reads 10.8% (inactive); that for `COc1ccc(-c2nc(N)ncc2-c2ccc(Cl)cc2)c(O)c1`, -4.03% (inactive). The value for `Oc1c(Cl)cc(Cl)c(Cl)c1Cc1c(O)c(Cl)cc(Cl)c1Cl` was 16% (active); that for `COc1ccc(S(=O)(=O)Nc2ccc3c(c2)C(=O)N([C@@H](C)CO)C[C@H](C)[C@@H](CN(C)S(=O)(=O)c2ccc(C)cc2)OCCCC[C@@H](C)O3)cc1` was 4.83% (inactive); that for `Cc1c(C(N)=O)sc2ncn(CCOc3ccccc3)c(=O)c12` was 25.5% (active). The value for `O=C(Cc1ccccn1)N1CC(=O)N2[C@H](CO)[C@@H](c3ccc(C#CC4CCCC4)cc3)[C@H]2C1` was 1.82% (inactive); that for `C[C@@H]1CN([C@@H](C)CO)C(=O)Cc2cc(NC(=O)Nc3ccc4c(c3)OCO4)ccc2O[C@@H]1CN(C)CC1CCCCC1` was 18.8% (active); that for `Clc1ncn(CCOc2ccccc2)c1Cl` was -0.177% (inactive).

On to `Cc1ccc(S(=O)(=O)Nc2ccc3c(c2)C(=O)N([C@H](C)CO)C[C@H](C)[C@H](CN(C)S(=O)(=O)c2ccc(F)cc2)OCCCC[C@@H](C)O3)cc1`, for which the inhibition was 4.66% (inactive). The value for `COc1ccc(NC(=O)N(C)C[C@H]2OCc3ccccc3-c3ccccc3C(=O)N([C@H](C)CO)C[C@@H]2C)cc1` was 1.71% (inactive); that for `COc1cccc(S(=O)(=O)N2C[C@@H](O)COC[C@@H]3O[C@H](CC(=O)N4CCN(C)CC4)CC[C@H]32)c1` was -10.1% (inactive); that for `Cc1noc(C)c1NC(=O)N(C)C[C@H]1OCCCC[C@@H](C)Oc2ccc(NC(=O)NC(C)C)cc2C(=O)N([C@@H](C)CO)C[C@H]1C` was 1.72% (inactive). The result for `CC(C)CC#Cc1ccc2c(c1)O[C@@H](CN(C)C(=O)Nc1ccccc1F)[C@@H](C)CN([C@@H](C)CO)S2(=O)=O` reads 18.7% (active). The result for `COCC#Cc1cnc2c(c1)C(=O)N([C@@H](C)CO)C[C@@H](C)[C@@H](CN(C)S(=O)(=O)c1cccc(OC)c1)O2` reads -3.81% (inactive).

As to `C[C@@H](NC(=O)C[C@H]1C[C@@H]2c3cc(NC(=O)Nc4ccccc4F)ccc3O[C@@H]2[C@H](CO)O1)c1ccccc1`, the inhibition was 1.89% (inactive). Turning to `CCNC(=O)c1cc2c(c(-c3cccc(C4=CCCC4)c3)n1)[C@H](CCO)N([S@@](=O)C(C)(C)C)C2`, the inhibition was 13.7% (inactive). Consider `COCCCNC(=S)NNC(=O)C(O)(c1ccccc1)c1ccccc1`, for which the inhibition was -5.23% (inactive). The result for `CN(C)CC(=O)Nc1ccc2c(c1)[C@H]1C[C@H](CC(=O)NCc3ccc4c(c3)OCO4)O[C@@H](CO)[C@H]1O2` reads 0.927% (inactive); that for `N#Cc1c(N2CCCCC2)nc(N)c2c(N)nc(SCC(=O)O)cc12`, 7.29% (inactive); that for `C[C@@H]1CN([C@@H](C)CO)C(=O)c2cccc(NC(=O)Nc3ccc(F)cc3)c2O[C@H]1CN(C)Cc1ccc(-c2ccccc2)cc1`, -1.08% (inactive).

With `O=C(C[C@@H]1CC[C@H](NC(=O)NC2CCCCC2)[C@H](CO)O1)NCc1ccc(F)cc1`, the inhibition is 2.17% (inactive). The value for `C=CCN1C(=O)C(O)(CC(=O)c2ccccn2)c2ccccc21` (stereo not given) was 26.6% (active).
